# Laboratory results: PubChem BioAssay AID521 (Sanford-Burnham Center for Chemical Genomics, 2006)
# Several values for one entry are separate records, joined by “and”; a condition that tells them apart may be missing. Identical values can stand only once. Out of some 110,000 compounds screened, about 730 (0.66%) were called active. What follows is part of a selection rich in actives, with near analogues and random picks from the rest. Unmarked numbers belong to inactive results. No stated cut-off is given here; in the data, active means inhibition above about 50%; inconclusive means no clear call, values can overlap the other calls; inactive means below that.
# Target: Tyrosine-protein phosphatase non-receptor type 7 (Homo sapiens) (UniProt P35236)
# Test: inhibitors of human HePTP phosphatase, primary screen, biochemical, absorbance, leukemia target (AID 521);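 further: plate controls were vehicle for no effect and reference inhibitor for full effect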
# Settings: recombinant HePTP phosphatase activity, OD absorbance; at 20 µM; active compounds read high
# Tyrosine-protein phosphatase non-receptor type 7 (Homo sapiens), sequence (P35236 whole entry, looked up): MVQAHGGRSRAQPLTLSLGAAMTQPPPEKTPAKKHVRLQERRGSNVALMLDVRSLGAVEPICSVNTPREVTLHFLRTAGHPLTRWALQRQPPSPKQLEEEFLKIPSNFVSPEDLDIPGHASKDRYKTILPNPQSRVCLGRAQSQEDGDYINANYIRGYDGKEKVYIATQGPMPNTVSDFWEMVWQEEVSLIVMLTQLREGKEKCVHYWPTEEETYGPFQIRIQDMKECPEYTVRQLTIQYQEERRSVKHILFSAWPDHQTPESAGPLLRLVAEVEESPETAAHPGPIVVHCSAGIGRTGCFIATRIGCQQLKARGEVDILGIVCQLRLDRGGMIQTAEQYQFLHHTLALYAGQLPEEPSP
row,SMILES,inhibition
1,O=C(O)c1cccc(N2C(=O)c3ccc4c5c(ccc(c35)C2=O)CC4)c1,103% (active)
2,CC1CCOP(=O)(C(Nc2ccc([N+](=O)[O-])cc2)c2ccc(Br)cc2)O1 (stereo unspecified),-6%
3,CC(=O)n1nc(C)c2c1C[C@@H]1[C@H]2C1(C)C,2.1%
4,CCOC(=O)COc1ccc(/C=C2/NC(=S)NC2=O)cc1OC,4.1%
5,CCOc1cc(C(=O)Nc2ncccn2)cc(OCC)c1OCC,-0.3% and 8.9%
6,Cc1cc(C)c2nc3s/c(=C\c4ccc(N(C)C)cc4)c(=O)n3c2c1,8.6%
7,COc1ccc(OC)c(N(CC(=O)Nc2cccc(Cl)c2)S(=O)(=O)c2ccc(OC)c(OC)c2)c1,-8.4%
8,CCc1ccc2oc(-c3ccc(C)c(NC(=O)c4cc(OC)cc(OC)c4)c3)nc2c1,-3.6%
9,CCN(C(=S)NC(=O)c1cccnc1)c1ccccc1,3.3%
10,Cc1ccc(/C=C/C(=O)Nc2nc3ccc(S(C)(=O)=O)cc3s2)cc1,-6.1%
11,Cc1[nH]n(-c2ccccc2)c(=O)c1/C=N/N(C)C,-5.9%
12,COc1cc2c(cc1C)/C(=N/OC(=O)c1ccc(OC)c([N+](=O)[O-])c1)CCC2,-10.5%
13,CC1(C)Cc2ccccc2C(N/N=C/c2c(O)ccc3ccccc23)=N1,5%
14,Cc1cc(N2C(=O)NC(=O)/C(=C\c3cn(C)c4ccccc34)C2=O)ccc1Br,4.9%
15,Cc1ccc(-c2cc(C(=O)N3CC(C)CC(C)C3)c3ccccc3n2)cc1C (stereo unspecified),-17%
16,Clc1ccccc1OCCCN1CCOCC1,-7.9%
17,Cc1cc(C)c(NC(=O)C(C)Sc2nnc(-c3cccc(F)c3)n2-c2ccccc2)c(C)c1 (stereo unspecified),-3.5%
18,COc1cc(C(C)=O)ccc1OC(=O)CN1C(=O)c2ccccc2C1=O,-2.9%
19,COc1ccc(-c2nc(-c3ccccc3)no2)c(OC)c1,16.7%
20,CCOc1ccc(N/C(=N\S(=O)(=O)c2ccc(NC(C)=O)cc2)Nc2nc(C)cc(C)n2)cc1,104% (active)
21,O=C1NN(c2ccccc2)C(=O)/C1=C/c1ccc(-c2cccc(C(=O)O)c2)o1,18.1%
22,O=C(Nc1cccc(I)c1)c1ccc2c(c1)C(=O)N(CC1CCCO1)C2=O (stereo unspecified),6.2%
23,COc1ccc(CCNC(=O)COc2cc(C)c(Cl)c(C)c2)cc1OC,103% (active)

row,SMILES,inhibition
1,COc1ccc(-c2noc(-c3ccc(Br)cc3)n2)cc1,-4.6%
2,Cc1cccc(N2CCN(C(=O)C(Cl)(Cl)Cl)CC2)c1C,5.3%
3,Cc1cccc(C(=O)Nc2cccc(NC(=O)COc3ccccc3Cl)c2)c1,105% (active)
4,Cc1ccccc1NC(=O)c1c(NC(=O)C(C)(C)C)sc2c1CCC(C)C2 (stereo unspecified),3.9%
5,COc1ccc(/C=C2\SC(=Nc3ccc(F)cc3)NC2=O)cc1OC,25.3%
6,Cc1ccc(S(=O)(=O)Nc2ccc(NC(=O)C3C4C=CC(O4)C3C(=O)O)cc2)cc1 (stereo unspecified),-5.5%
7,COC(=O)c1cc(NC(=O)c2ccc(-c3cc(Cl)ccc3Cl)o2)cc(C(=O)OC)c1,-24.3%
8,Cc1ccc(NC(=O)c2cnn(-c3ccccc3)c2NC(=O)c2ccccc2Cl)cc1C,103% (active)
9,COc1ccc(C=Nc2ccc(Sc3ccc([N+](=O)[O-])cc3)cc2)cc1OC,-1.2%
10,COc1ccc(C(=O)Nc2nc3ccc(C)cc3s2)cc1Br,4.5%
11,Cc1ccc(N2C(=O)NC(=O)/C(=C\c3cccc(C)c3)C2=O)cc1,4.7%
12,O=C(NCc1ccco1)Nc1ccncc1,-1.8%
13,Cc1ccc(N2NC(=O)/C(=C/c3ccc(O)c(O)c3)C2=O)cc1C,-5.6%
14,O=C1C=CC2=C3Oc4c(ccc5cc(O)ccc45)C(c4ccccc4C(=O)O)C3C=CC2=C1 (stereo unspecified),103% (active)
15,CCOC(=O)C1=C(C)N=c2s/c(=C\c3ccc4c(c3)OCO4)c(=O)n2C1c1ccc(OC)c(Br)c1 (stereo unspecified),3.8%
16,CCOc1ccc2cc(S(=O)(=O)NCC3CCCO3)ccc2c1 (stereo unspecified),0.1%
17,O=C(Nc1cccc(Br)c1)C(=O)NC1CCCC1,-7.9%
18,CCOc1cc(/C=N/NC(=O)c2cc(C)[nH]n2)ccc1Oc1ccc([N+](=O)[O-])cc1[N+](=O)[O-],6.3%
19,CSc1nc(=O)n(C)c(C)c1C(C)=O,-0.4%
20,Cc1ccc(OCC(=O)NCc2ccc(F)cc2)c(Br)c1,0%
21,CC(=O)NC1=NC(=O)/C(=C\c2ccc(-c3cc([N+](=O)[O-])ccc3C)o2)S1,-13.7%
22,O=C1c2ccccc2C(=O)c2c(NC3CCCCC3)cccc21,-14.5%
23,COc1cccc(C(O)c2nc3ccccc3n2C)c1 (stereo unspecified),-6.5%

row,SMILES,inhibition
1,COc1ccc(/C=C2/SC(=S)NC2=O)cc1I,7.7%
2,CC(C)(C)CC(C)(C)NC(=O)CSc1nc2ccccc2s1,5.4%
3,CCc1c(C)sc(NC(=O)C2CCCCC2)c1C(=O)OC(C)C,6.5%
4,COCCNC(=O)/C(=C/c1ccc(-c2cc(Cl)ccc2Cl)o1)NC(=O)c1ccc(C)cc1,5.9%
5,O=[N+]([O-])c1ccc(N2CCN(CCO)CC2)cc1NC(c1ccccc1)c1ccccc1,-10.6%
6,COC(=O)CCN(C(=O)c1ccc(F)cc1)c1ccccn1,-21.6%
7,O=[N+]([O-])c1ccc(C2SCCN2S(=O)(=O)c2ccc3ccccc3c2)cc1 (stereo unspecified),6.4%
8,CC(C)(O)C#Cc1ccc(C2C3=C(CC(C)(C)CC3=O)OC3=C2C(=O)CC(C)(C)C3)cc1,1.5%
9,N#C/C(=C/c1cc(Cl)c(O)c(Cl)c1)C(=O)Nc1cccc(Br)c1,102% (active)
10,O=Cc1ccc(/C=C2/SC(=S)N(c3cccc(Cl)c3)C2=O)cc1,4.5%
11,Cc1[nH]n(-c2ccccc2)c(=O)c1C(=O)C(F)(F)F,3.1%
12,O=C1S/C(=C/c2ccc(-c3ccc(Cl)cc3Cl)o2)C(=O)N1c1ccccc1,-6.4%
13,Cc1cc(C)c2nc3s/c(=C\c4ccc(-c5ccccc5C(=O)O)o4)c(=O)n3c2c1,103% (active)
14,Cc1[nH]n(-c2ccccc2)c(=O)c1C(c1ccc(C(F)(F)F)cc1)c1c(C)[nH]n(-c2ccccc2)c1=O,104% (active)
15,O=C(NC(NC(=S)Nc1ccc(I)cc1)C(Cl)(Cl)Cl)c1cccc([N+](=O)[O-])c1 (stereo unspecified),-2.4%
16,CN1CN=C2SC3(COC(c4cccc(Br)c4)OC3)C(=O)N2C1 (stereo unspecified),-17.5%
17,Cc1c(C#N)c2nc3ccccc3n2c(=O)/c1=C\c1c(O)n(-c2ccc(Br)cc2)[nH]c1=O,103% (active)
18,COc1ccc(C(=O)Nc2nc(C34CC5CC(CC(C5)C3)C4)c(C)s2)cc1,-13.5%
19,Cn1cnnc1Sc1nc2c(c(=O)n(C)c(=O)n2C)n1Cc1ccc(F)cc1,-3.2%
20,O=C(Nc1ccc(OC(F)(F)F)cc1)c1cnn2c(C(F)(F)F)cc(-c3ccco3)nc12,0.1%
21,Cc1cccc(NC(=O)/C(C#N)=C/c2ccc(-c3ccccc3[N+](=O)[O-])o2)c1,2.3%
22,CN1CCN(CCCCOc2cccc3ccccc23)CC1,3.9%
23,Nc1nonc1C(=O)N=Nc1c(O)[nH]c2ccccc12,-0.8%

row,SMILES,inhibition
1,O=C(/C=C/c1ccc([N+](=O)[O-])cc1)N1CCc2ccccc2C1,-1.1%
2,O=C(CCc1ccccc1)Nc1ccc(Cl)cc1,5.1%
3,O=C(O)C(Sc1nc2ccccc2s1)c1ccccc1 (stereo unspecified),-17.3%
4,CCc1ccc(-n2c(C)cc(/C=C3/SC(=S)NC3=O)c2C)cc1,7.1%
5,c1ccc2c(OCCCN3CCOCC3)cccc2c1,-6.5%
6,Cc1ccc(S(=O)(=O)N(CC(O)CN(C)C)c2cccc3ccccc23)cc1 (stereo unspecified),104% (active)
7,Cc1cccc(NC(=O)c2ccc(NC(=O)COc3ccc(Cl)cc3Cl)cc2)c1,6.4%
8,O=C1NN(c2ccccc2)C(=O)/C1=C/c1cccc(F)c1,7.6%
9,COC(=O)c1ccccc1NC(=O)COc1cccc2ccccc12,3.5%
10,CCOC(=O)c1c(N)sc(C)c1CC,-13.6%
11,O=C(NC(=O)c1ccccn1)NC(c1ccccc1)c1ccccc1,-13% and 2.8%
12,CCOc1ccc(-c2cc(C(=O)Nc3cccc([N+](=O)[O-])c3)c3ccccc3n2)cc1,11.5%
13,CC(=O)C1=C(O)C(=O)N(CCN2CCNCC2)C1c1ccc(C)cc1 (stereo unspecified),6%
14,O=C(Cc1ccc(Cl)cc1)Nc1ccc(Cl)cc1C(=O)O,1.2%
15,COc1ccc2nc(C)c(CCC(C)=O)c(Cl)c2c1,6.4%
16,COC(=O)c1ccccc1NC(=O)c1ccc(Cl)cc1,72.5% (active)
17,CCOC(=O)c1c(Nc2ccc(C)cc2)csc1C,5.4%
18,CSc1nc(N)c(C#N)c(-c2ccccc2Cl)c1C#N,-5.7%
19,Cc1ccccc1NC(=O)c1cnn(-c2ccccc2)c1NC(=O)c1ccco1,7.2%
20,Cc1cccc(NC(=O)COc2cc(C)c(Cl)c(C)c2)c1C,2%
21,O=C1c2ccc3c4c(ccc(c24)C(=O)N1CCOc1ccccc1)CC3,3.5%
22,COc1ccc(CC(=O)Nc2ccc(-c3ccc(NC(=O)Cc4ccc(OC)cc4)c(OC)c3)cc2OC)cc1,-17.3%
